From ChEMBL document CHEMBL3988442, “University of Dundee, Small-Polar-MMV Screening Library” (2021) come the findings set out here.

For some assays here: Measured potencies and affinities stand elsewhere.

Holding throughout (set-up): scale not given: direction of the effect not stated beside the values
In assay [1] the target is Protein translocase subunit SecA (Escherichia coli (strain K12)) (UniProt P10408). Briefly: Assay to Identify E. coli SecA ATPase Inhibitors. The class given is functional. The settings on record: 30 µM.
Sequence of Protein translocase subunit SecA (Escherichia coli (strain K12)) (P10408 whole entry): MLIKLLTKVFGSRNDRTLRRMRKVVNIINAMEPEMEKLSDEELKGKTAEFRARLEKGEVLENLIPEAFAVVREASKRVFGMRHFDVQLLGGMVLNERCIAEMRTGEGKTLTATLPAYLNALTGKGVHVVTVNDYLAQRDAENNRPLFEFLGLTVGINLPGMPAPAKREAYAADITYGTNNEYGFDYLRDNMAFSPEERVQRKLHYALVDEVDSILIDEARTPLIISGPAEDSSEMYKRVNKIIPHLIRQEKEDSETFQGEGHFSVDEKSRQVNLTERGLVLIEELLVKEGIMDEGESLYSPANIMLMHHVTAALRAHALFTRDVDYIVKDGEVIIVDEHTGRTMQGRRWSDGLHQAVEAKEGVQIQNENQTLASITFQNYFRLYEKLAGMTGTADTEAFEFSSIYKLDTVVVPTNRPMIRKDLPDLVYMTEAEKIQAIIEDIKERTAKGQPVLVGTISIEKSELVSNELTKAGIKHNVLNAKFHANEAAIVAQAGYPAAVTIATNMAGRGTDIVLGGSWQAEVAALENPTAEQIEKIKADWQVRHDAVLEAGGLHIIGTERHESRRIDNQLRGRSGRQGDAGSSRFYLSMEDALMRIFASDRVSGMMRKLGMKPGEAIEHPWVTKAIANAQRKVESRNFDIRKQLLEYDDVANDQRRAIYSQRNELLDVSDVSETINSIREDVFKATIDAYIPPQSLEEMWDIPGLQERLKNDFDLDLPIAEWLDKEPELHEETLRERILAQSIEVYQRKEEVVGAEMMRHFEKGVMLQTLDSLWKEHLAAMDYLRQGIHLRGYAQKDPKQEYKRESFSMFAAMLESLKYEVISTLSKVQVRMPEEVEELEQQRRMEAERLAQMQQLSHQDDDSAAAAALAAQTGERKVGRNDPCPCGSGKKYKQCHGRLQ
The target in assay [2] is T1, Ubiquitin-activating enzyme e1, putative (Leishmania donovani (strain BPK282A1)) (UniProt E9BSI1).
T1 sequence (whole entry): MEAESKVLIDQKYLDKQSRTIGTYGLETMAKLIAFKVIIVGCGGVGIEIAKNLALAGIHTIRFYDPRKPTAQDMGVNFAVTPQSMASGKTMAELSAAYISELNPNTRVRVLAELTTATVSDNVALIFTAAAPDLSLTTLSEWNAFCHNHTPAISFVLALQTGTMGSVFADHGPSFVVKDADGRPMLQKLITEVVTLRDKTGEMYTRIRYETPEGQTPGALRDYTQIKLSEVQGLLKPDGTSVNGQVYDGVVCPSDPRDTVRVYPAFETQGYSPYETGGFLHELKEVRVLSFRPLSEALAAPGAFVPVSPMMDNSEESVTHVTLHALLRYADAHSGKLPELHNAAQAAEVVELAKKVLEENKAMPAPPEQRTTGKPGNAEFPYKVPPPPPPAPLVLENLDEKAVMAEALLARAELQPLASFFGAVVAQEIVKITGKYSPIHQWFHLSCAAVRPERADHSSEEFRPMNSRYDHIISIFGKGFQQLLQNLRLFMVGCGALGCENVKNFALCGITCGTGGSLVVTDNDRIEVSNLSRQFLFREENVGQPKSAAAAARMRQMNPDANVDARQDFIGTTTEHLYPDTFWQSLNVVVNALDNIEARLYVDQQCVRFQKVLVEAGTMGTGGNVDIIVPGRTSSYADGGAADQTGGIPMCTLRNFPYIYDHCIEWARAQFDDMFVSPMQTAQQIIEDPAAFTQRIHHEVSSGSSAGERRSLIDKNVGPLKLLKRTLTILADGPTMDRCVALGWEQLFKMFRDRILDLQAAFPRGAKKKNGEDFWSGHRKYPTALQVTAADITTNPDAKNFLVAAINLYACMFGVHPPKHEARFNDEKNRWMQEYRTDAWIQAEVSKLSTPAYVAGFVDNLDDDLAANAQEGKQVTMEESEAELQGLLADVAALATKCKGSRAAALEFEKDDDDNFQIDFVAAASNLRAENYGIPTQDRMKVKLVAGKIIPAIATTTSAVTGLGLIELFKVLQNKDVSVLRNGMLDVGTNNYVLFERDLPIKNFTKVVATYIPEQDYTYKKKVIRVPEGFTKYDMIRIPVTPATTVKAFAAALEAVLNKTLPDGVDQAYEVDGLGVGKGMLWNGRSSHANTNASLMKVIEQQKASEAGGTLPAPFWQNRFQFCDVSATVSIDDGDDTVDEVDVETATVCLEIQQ
Briefly: Leishmania donovani Ubiquitin Activating Enzyme (LdE1). In kind it is functional. Particulars: 30 µM.

The target of assay [3] is AMP-activated protein kinase, AMPK (Homo sapiens) (UniProt P54646+O43741+P54619+Q9UGJ0+Q9Y478+Q13131+Q9UGI9). Briefly: AMP-dependent Kinase enzyme assay. An in vitro enzyme assay that detects ADP turnover that is directly proportional to AMPK activity. This uses naive AMPK that is activated during the assay with MK-8722. The settings on record: 30 µM. In kind it is functional.

The target in assay [4] is Sialic acid-binding Ig-like lectin 9 (Homo sapiens) (UniProt Q9Y336). Kind of assay: Hs-Siglec9 ALPHAscreen SOP 20170721. The settings on record: 10 µM.
Sequence of Sialic acid-binding Ig-like lectin 9 (Homo sapiens) (Q9Y336 whole entry): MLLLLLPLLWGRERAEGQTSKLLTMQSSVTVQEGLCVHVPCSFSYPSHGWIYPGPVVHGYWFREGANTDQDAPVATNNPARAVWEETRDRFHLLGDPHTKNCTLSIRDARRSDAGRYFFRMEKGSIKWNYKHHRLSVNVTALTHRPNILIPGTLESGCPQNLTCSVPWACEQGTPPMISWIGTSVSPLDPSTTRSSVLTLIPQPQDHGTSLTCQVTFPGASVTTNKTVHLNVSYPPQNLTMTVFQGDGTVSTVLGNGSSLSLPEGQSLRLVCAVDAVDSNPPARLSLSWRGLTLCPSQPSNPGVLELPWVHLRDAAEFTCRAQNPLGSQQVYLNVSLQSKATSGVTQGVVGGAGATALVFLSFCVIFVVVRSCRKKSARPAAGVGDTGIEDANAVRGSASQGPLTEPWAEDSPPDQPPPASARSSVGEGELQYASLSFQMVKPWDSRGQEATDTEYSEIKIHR
In another assay the test system is Trypanosoma cruzi. Briefly: Trypanosoma cruzi phosphomannomutase and mannose-1-phosphate guanylyltransferase assay. Particulars: 10 µM. In kind it is functional.
Assay [5] addresses T2, Arginase-2, mitochondrial (Homo sapiens) (UniProt P78540).
T2 sequence (whole entry): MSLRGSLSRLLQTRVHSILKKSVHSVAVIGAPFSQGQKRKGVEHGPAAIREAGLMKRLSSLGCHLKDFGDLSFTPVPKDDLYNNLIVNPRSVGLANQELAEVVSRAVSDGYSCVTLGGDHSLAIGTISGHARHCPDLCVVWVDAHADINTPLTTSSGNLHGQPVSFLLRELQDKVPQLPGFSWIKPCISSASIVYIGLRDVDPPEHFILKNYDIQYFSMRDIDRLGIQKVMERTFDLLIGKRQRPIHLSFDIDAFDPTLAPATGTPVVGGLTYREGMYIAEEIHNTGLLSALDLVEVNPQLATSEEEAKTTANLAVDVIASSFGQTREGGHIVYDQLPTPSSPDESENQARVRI
Kind of assay: in vitro enzyme assay to detect the production of urea directly proportional to the activity of Arginase II. Note: in the data most compounds retested in dose-response had high values. In kind it is functional. Particulars: 33.3 µM.

The target of assay [6] is T3, Proteasome subunit beta (Trypanosoma cruzi) (UniProt O96673).
T3 sequence (whole entry): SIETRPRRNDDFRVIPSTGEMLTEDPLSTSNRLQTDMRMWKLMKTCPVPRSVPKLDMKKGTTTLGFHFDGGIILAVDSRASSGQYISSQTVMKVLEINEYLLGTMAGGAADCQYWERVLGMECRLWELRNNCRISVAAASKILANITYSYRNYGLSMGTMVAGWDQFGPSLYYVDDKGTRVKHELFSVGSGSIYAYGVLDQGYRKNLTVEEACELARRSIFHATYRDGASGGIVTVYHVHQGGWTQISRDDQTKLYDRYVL
Briefly: Trypanosoma cruzi proteasome chymotrypsin-like activity (TcProtChymo) assay. Note: in the data most compounds retested in dose-response had high values. The class given is functional. Particulars: 9.37 µM.

A further assay is filed under the species Homo sapiens. Briefly: To identify inhibition of the IFN signalling (Jak-Stat) pathway via expression of an eGFP reporter gene under the control of an IFN-stimulated response element (ISRE) containing MxA promoter. In kind it is functional. Particulars: 30 µM. On the technique in general: A reporter such as luciferase makes a cellular process visible.
Assay [7] has as its target T4, Tyrosyl-tRNA synthetase, putative (Trypanosoma cruzi (strain CL Brener)) (UniProt Q4DSP6).
T4 sequence (whole entry): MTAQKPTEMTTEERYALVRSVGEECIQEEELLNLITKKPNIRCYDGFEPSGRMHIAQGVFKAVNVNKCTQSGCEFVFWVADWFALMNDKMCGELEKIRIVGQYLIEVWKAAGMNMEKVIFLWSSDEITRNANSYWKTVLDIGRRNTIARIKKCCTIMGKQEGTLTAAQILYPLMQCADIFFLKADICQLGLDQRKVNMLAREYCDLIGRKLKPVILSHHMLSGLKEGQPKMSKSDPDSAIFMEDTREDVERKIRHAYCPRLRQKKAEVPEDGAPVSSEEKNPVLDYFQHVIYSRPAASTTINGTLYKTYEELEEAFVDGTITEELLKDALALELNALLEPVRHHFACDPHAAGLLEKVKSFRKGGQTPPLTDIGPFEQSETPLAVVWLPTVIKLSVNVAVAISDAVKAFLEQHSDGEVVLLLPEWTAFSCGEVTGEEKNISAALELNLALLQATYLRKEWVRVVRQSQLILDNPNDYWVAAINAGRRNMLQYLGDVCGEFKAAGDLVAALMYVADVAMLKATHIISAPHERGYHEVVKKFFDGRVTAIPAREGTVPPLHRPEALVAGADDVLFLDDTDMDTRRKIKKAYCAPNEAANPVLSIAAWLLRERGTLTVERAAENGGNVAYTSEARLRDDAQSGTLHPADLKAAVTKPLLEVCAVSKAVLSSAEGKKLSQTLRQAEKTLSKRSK
Kind of assay: Trypanosoma cruzi tyrosyl tRNA synthetase (TcYRS) _High Tyrosine SOP. Note: in the data most compounds retested in dose-response had high values. The class given is functional. Particulars: 30 µM.

In assay [8] the target is T4, Tyrosyl-tRNA synthetase, putative (Trypanosoma cruzi (strain CL Brener)). Briefly: Trypanosoma cruzi tyrosyl tRNA synthetase (TcYRS) SOP. The settings on record: 30 µM. The class given is functional.
Assay [9] has as its target Chromo domain-containing protein 1 (Saccharomyces cerevisiae (strain ATCC 204508 / S288c) (Baker's yeast)) (UniProt P32657). Briefly: ScCHD-1 Enzyme Inhibition Assay. Note: in the data most compounds retested in dose-response had high values. The class given is functional. The settings on record: 30 µM.

Sequence of Chromo domain-containing protein 1 (Saccharomyces cerevisiae (strain ATCC 204508 / S288c) (Baker's yeast)) (P32657 whole entry, the tested form may be a part): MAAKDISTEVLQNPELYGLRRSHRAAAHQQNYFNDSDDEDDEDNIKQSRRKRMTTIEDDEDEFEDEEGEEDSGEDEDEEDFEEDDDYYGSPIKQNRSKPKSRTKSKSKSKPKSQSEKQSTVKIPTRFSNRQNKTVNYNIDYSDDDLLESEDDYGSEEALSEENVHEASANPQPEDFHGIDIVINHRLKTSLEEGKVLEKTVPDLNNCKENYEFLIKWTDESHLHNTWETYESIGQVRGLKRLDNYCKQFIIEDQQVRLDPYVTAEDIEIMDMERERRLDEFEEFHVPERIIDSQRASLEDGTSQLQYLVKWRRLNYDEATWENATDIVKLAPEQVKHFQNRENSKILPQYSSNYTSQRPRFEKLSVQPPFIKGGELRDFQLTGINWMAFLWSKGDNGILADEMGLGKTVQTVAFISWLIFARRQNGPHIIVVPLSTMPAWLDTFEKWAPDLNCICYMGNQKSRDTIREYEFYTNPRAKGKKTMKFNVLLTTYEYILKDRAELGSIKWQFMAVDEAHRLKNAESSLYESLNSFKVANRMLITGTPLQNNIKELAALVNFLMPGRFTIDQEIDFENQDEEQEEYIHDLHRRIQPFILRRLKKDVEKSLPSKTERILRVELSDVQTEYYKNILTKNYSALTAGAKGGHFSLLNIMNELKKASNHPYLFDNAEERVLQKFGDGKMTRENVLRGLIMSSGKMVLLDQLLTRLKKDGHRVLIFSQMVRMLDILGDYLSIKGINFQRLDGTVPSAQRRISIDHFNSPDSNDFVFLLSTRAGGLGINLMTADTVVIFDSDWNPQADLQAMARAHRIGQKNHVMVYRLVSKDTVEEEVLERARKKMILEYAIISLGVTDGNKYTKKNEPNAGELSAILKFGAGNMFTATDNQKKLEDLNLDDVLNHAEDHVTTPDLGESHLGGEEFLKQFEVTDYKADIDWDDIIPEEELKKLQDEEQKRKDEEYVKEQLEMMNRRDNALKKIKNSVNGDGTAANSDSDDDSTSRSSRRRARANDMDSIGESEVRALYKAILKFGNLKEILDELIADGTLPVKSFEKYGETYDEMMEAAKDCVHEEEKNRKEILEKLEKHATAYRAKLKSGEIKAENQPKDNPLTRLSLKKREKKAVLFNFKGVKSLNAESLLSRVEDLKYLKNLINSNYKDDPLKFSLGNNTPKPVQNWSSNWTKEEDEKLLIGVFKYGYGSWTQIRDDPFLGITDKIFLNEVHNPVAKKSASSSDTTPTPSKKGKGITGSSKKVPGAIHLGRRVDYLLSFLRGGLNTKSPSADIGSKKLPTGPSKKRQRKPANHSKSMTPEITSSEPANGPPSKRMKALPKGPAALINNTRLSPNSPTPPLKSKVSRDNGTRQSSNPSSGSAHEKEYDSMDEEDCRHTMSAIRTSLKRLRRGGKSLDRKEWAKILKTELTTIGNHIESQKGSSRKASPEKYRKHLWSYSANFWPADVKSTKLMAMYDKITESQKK

For `COCCC(=O)N1CC[C@@H]2O[C@@H](C)C[C@H]2C1`, the Percent Effect in assay [1] was -6.08%; in assay [2] it was 8%; in [3] it was 0.716%; in assay [4], 0.473%; with Trypanosoma cruzi, 2.36%; in assay [5], -3.96%. The Percent Effect in assay [6] was 6.61%; in the assay listed under Homo sapiens, 15.7%; in assay [7], 6.38%; in assay [8] it was 11.5%; in [9], -7.49%.

In the case of `Cc1ccccc1CNC(=O)Cc1c(C)nc2cc(=O)[nH]n2c1C`, the Percent Effect in assay [1] was -2.72%; in assay [2], 13.2%; in [3] it was -32.1%; in assay [4] it was 17.4%; in the assay on Trypanosoma cruzi, 4.13%; in assay [5] it was -4.21%. The Percent Effect in [6] was 4.18%; in the assay listed under Homo sapiens, 2.25%; in assay [7], 9.31%; in [8] it was 17.1%; in assay [9], -11.1%.

Consider `Cc1ccn(-c2ccc(C(=O)N3CCCC(n4ccnc4)C3)cc2)n1` (stereo not given), for which the Percent Effect in assay [1] is 1.74%; in [2], -2.53%; in [3], 4.22%; in assay [4], -1.83%; in the assay on Trypanosoma cruzi it was 1.6%; in assay [5], 2.66%. The Percent Effect in assay [6] is -2.21%; in the assay filed under Homo sapiens it was 1.73%; in assay [7], 4.43%; in [8] it was -3.8%; in [9], -1.63%.

As to `Cn1ccnc1CN1CCN(Cc2ccccc2C#N)CC1`, the Percent Effect in assay [1] is -5.61%; in [2] it was 18.4%; in [3], -14.9%; in assay [4] it was 6.65%; with Trypanosoma cruzi it was 2.52%; in [5], -0.719%. Further, the Percent Effect in assay [6] is 6.34%; in the assay listed under Homo sapiens, 5.87%; in assay [7], 12.3%; in [8], 18.5%; in assay [9], -9.79%.

With `CCS(=O)(=O)Nc1ccn(Cc2cccc(Cl)c2)n1`, the Percent Effect in assay [1] is -6.93%; in assay [2] it was 0%; in assay [3] it was 0.628%; in [4] it was 6.52%; in the assay on Trypanosoma cruzi it was 2.85%; in [5], 1.38%. In addition, the Percent Effect in [6] stood at 9.48%; in the assay listed under Homo sapiens it was 13.7%; in assay [7], 6.45%; in assay [8], 13.6%; in assay [9] it was 120%.

With `CCOC(=O)c1sc2ccsc2c1CNC(=O)C(C)(C)C#N`, the Percent Effect was -2.65% in assay [1]; 0% in [2]; 8.08% in assay [3]; 1.84% in assay [4]; 1.76% in the assay with Trypanosoma cruzi; -5.73% in [5]. In addition, the Percent Effect in assay [6] is -5.57%; in the assay filed under Homo sapiens, 13.9%; in assay [7], 5.94%; in [8], 11%; in [9], 14.5%.

For the compound `CNc1cncc(C2CCCN2C(=O)c2ccc3oc(=O)n(C)c3c2)n1` (stereo not given), the Percent Effect in assay [1] is -2.39%; in assay [2], 14.9%; in assay [3] it was 8.4%; in assay [4] it was -7.77%; in the assay with Trypanosoma cruzi it was 3.36%; in [5], 0.696%. Further, the Percent Effect in assay [6] was 9.36%; in the assay listed under Homo sapiens, -8.91%; in assay [7] it was 5.38%; in assay [8], 3.9%; in assay [9], -16.2%.

As to `CN(C)C(=O)N1CCOCC2(CCN(c3ncccn3)C2)C1` (stereo not given), the Percent Effect in [1] was -4.78%; in assay [2], 8.11%; in assay [3], -5.27%; in assay [4], 28.6%; with Trypanosoma cruzi, 6.35%; in assay [5], -1.24%. In addition, the Percent Effect in assay [6] is 5.75%; in the assay listed under Homo sapiens, -36.2%; in [7], 6.45%; in [8] it was 11.1%; in assay [9] it was -5.72%.

Turning to `CN(C)C(=O)N1C[C@H](Oc2ccccn2)[C@H]2OCCC[C@H]21`, the Percent Effect in [1] was 0.276%; in assay [2] it was 0%; in assay [3], 4.78%; in [4] it was 2.55%; in the assay with Trypanosoma cruzi it was -2.27%; in assay [5] it was 0.645%. Moreover, the Percent Effect is 3.65% in assay [6]; -2.96% in the assay filed under Homo sapiens; 3.17% in assay [7]; 3.85% in assay [8]; -3.5% in assay [9].

Regarding `O=C(CO[C@@H]1CC[C@H]2[C@H]1OCCN2CC1CCOCC1)N1CCCC1`, the Percent Effect in [1] is -4.19%; in [2], 0%; in assay [3], 2.42%; in assay [4] it was -1.24%; in the assay with Trypanosoma cruzi it was -3.12%; in assay [5], 2.08%. Further, the Percent Effect is 11.1% in assay [6]; 2.51% in the assay filed under Homo sapiens; 8.91% in assay [7]; 8.54% in assay [8]; 1.37% in assay [9].
